According to PubChem BioAssay (EPA / NIEHS):
Records with an inconclusive call do not appear. Activity calls are given as the source filed them. The calls were made as follows: active = hit-call score of the fitted dose curve at least 0.9, where 1 is the maximum; inconclusive = response in the unintended direction; inactive = score below 0.9.

system: DIO1 (gene 1733); test: CCTE_GLTED_hDIO1: CCTE's human Deiodinase 1 (DIO1) Inhibition Assay, Great Lakes Toxicology and Ecology Division (GLTED) Lab (AID 2283987);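 also: isolated human DIO1 enzyme in a cell-free setup rather than cells; enzyme activity read as free iodide liberated from substrate via Sandell-Kolthoff colorimetry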
Summary of the method: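 Cell-free human DIO1 enzyme incubated 3 h with test chemical; iodide freed from substrate then measured by Sandell-Kolthoff absorbance. Run in triplicate; loss of signal relative to DMSO taken as inhibition.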

Question: For `C=C(C)C(=O)OCC(F)(F)C(F)(F)C(F)(F)C(F)F`, which AC50 is on record?
Answer: 25.5 µM (active)

Question: For `CCCCCCCCCCCCCC[P+](CCCC)(CCCC)CCCC`, which AC50 is on record?
Answer: 11.5 µM (active)

Question: With `NS(=O)(=O)C(F)(F)C(F)(F)C(F)(F)C(F)(F)C(F)(F)C(F)(F)F` as the compound, how does the AC50 read?
Answer: 44.3 µM (active)

Question: Which AC50 does the source give for `CCCCCCCCn1sc(Cl)c(Cl)c1=O` here?
Answer: 0.411 µM (active)

Question: For `C=CC(=O)OCC(F)(F)C(F)(F)C(F)(F)COC(=O)C=C`, which AC50 is on record?
Answer: 19.6 µM (active)

Question: How did the AC50 turn out when `C=CC(=O)OCC(F)(F)C(F)(F)C(F)(F)C(F)(F)C(F)(F)C(F)(F)C(F)(F)C(F)F` was run?
Answer: 8.44 µM (active)

Question: With `CCCCCCCC/C=C\CCCCCCCC(=O)N(C)CC(=O)O` as the compound, how does the AC50 read?
Answer: 95.4 µM (active)

Question: For `CCCCCCCCCCCCC[N+](C)(C)Cc1ccccc1`, which AC50 is on record?
Answer: 38.7 µM (active)

target: Nucleoli Translocation, AR (gene 367) (UniProt P10275); test: UPITT_HCI_U2OS_AR_TIF2_Nucleoli_Antagonist: University of Pittsburgh U2OS Androgen Receptor-Transcriptional Intermediary Factor 2 (AR-TIF2) Antagonism High Content Imaging Assay for Nucleoli Translocation (AID 2283997)
Summary of the method: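 U2OS cells expressing RFP-tagged human AR and GFP-tagged TIF2 were imaged by high-content fluorescence microscopy for red AR signal in the nucleolar region. Compounds were screened at 20 uM final (0.2% DMSO), with activity fitted relative to DHT as baseline.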

Sequence of Nucleoli Translocation, AR (gene 367) (P10275 whole entry, looked up): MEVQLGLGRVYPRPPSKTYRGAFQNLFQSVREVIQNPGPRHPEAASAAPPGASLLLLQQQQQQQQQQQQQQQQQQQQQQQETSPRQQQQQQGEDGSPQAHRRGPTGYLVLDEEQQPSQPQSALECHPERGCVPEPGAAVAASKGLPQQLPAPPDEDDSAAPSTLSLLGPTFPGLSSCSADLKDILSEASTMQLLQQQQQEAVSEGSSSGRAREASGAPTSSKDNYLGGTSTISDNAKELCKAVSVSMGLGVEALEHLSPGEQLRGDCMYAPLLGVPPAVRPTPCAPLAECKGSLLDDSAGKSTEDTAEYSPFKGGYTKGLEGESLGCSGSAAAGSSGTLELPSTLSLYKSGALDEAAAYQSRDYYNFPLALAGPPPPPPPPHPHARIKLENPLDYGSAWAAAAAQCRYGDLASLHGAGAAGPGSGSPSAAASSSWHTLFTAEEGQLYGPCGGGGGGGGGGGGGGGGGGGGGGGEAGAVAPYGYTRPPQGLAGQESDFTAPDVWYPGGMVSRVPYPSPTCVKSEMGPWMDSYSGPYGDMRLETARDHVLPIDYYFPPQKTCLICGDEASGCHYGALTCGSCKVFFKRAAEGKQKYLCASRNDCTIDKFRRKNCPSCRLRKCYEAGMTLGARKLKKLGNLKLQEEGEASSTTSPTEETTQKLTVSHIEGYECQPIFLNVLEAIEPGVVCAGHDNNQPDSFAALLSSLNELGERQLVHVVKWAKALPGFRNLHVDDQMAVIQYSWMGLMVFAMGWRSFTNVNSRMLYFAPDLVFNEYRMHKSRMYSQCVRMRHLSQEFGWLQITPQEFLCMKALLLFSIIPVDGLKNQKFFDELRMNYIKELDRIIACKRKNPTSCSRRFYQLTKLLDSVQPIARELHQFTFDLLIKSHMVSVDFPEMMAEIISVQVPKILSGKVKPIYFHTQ

Question: With `CCN=C1C=CC(=C(c2ccc(N(CC)CC)cc2)c2ccc(N(CC)CC)cc2)c2ccccc21` as the compound, how does the AC50 read?
Answer: 1.4 µM (active)

Question: Which AC50 does the source give for `CCCCCCCCCCCCCC[P+](CCCC)(CCCC)CCCC` here?
Answer: 5.62 µM (active)

Question: How did the outcome turn out when `CCCCCCCCCc1ccc(OCCO)cc1` was run?
Answer: inactive

Question: Which AC50 does the source give for `O=C1C=CC(=O)N1c1ccccc1` here?
Answer: 5.44 µM (active)

Question: `CCCCCCCC/C=C\CCCCCCCC(=O)OCC(O)CO` (configuration not stated) was tested. Which outcome did it give?
Answer: inactive

Question: With `COCCOCCC[Si](C)(O[Si](C)(C)C)O[Si](C)(C)C` as the compound, how does the outcome read?
Answer: inactive

Question: With `C[C@]12CC[C@H]3C(=CCc4cc(O)ccc43)[C@@H]1CCC2=O` as the compound, how does the AC50 read?
Answer: 0.234 µM (active)

Question: Which outcome does the source give for `Cc1cccc(C)n1` here?
Answer: inactive

Question: With `CC1CCCCC1` as the compound, how does the outcome read?
Answer: inactive

Question: How did the outcome turn out when `CCc1ccc(C)nc1` was run?
Answer: inactive

Question: Which AC50 does the source give for `CCCCCCCCCCCCC[N+](C)(C)Cc1ccccc1` here?
Answer: 13.7 µM (active)

Question: How did the outcome turn out when `F[Si-2](F)(F)(F)(F)F` was run?
Answer: inactive

target: Nucleoli Translocation, AR (gene 367) (UniProt P10275); test: UPITT_HCI_U2OS_AR_TIF2_Nucleoli_Agonist: University of Pittsburgh U2OS Androgen Receptor-Transcriptional Intermediary Factor 2 (AR-TIF2) Agonism High Content Imaging Assay for Nucleoli Translocation (AID 2283998)
Summary of the method: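 U2OS cells expressing RFP-tagged human AR and GFP-tagged TIF2; red fluorescence in nucleoli quantified by high-content imaging. Primary screen at 20 uM final (0.2% DMSO); concentration-response 0.195–50 uM (0.5% DMSO), fitted upward versus DMSO.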

Question: With `CCCCCCCCCCCCCC[P+](CCCC)(CCCC)CCCC` as the compound, how does the outcome read?
Answer: inactive

Question: For `CCCCCCCCCc1ccc(OCCO)cc1`, which outcome is on record?
Answer: inactive

Question: `O=C1C=CC(=O)N1c1ccccc1` was tested. Which outcome did it give?
Answer: inactive

Question: How did the outcome turn out when `CCCCCCCC/C=C\CCCCCCCC(=O)OCC(O)CO` (configuration not stated) was run?
Answer: inactive

Question: `CCN=c1cc2oc3cc(NCC)c(C)cc3c(-c3ccccc3C(=O)OCC)c-2cc1C` was tested. Which AC50 did it give?
Answer: 12.9 µM (active)

Question: `COCCOCCC[Si](C)(O[Si](C)(C)C)O[Si](C)(C)C` was tested. Which AC50 did it give?
Answer: 88.8 µM (active)

Question: How did the outcome turn out when `C[C@]12CC[C@H]3C(=CCc4cc(O)ccc43)[C@@H]1CCC2=O` was run?
Answer: inactive

Question: How did the outcome turn out when `Cc1cccc(C)n1` was run?
Answer: inactive

Question: Which outcome does the source give for `CC1CCCCC1` here?
Answer: inactive

Question: `CCc1ccc(C)nc1` was tested. Which outcome did it give?
Answer: inactive

Question: For `CCCCCCCCCCCCC[N+](C)(C)Cc1ccccc1`, which outcome is on record?
Answer: inactive

Question: `F[Si-2](F)(F)(F)(F)F` was tested. Which outcome did it give?
Answer: inactive
